Records with an inconclusive call do not appear. Active and inactive are the calls of the source. Calls come from the whole dose curve; as a rule, active = well fitted inhibition curve with a large enough effect; inconclusive = small, poorly fitted or top-dose-only effect; inactive = no such curve, though single readings can be large or run the other way.
Test: Primary qHTS for inhibitors of nuclear receptor binding SET domain protein 2 (NSD2) in an RCH-ACV wild type WT cells (2C) (AID 1645877); note: nearly all actives have a fitted effect of over 70% in size
Settings: RCH-ACV (leukaemia line) NSD2 WT (2C) viability, CellTiter-Glo, 72 h; series mostly up to 44.9 µM; activity change, negative = cell killing: at the top concentration
% is set by controls: 0 for no effect and ±100 for the full control effect.

Row | SMILES | activity change, negative = cell killing | outcome
1 | CC1(C(=O)O)CCCC2(C)C3CCC4CC3(CCC12)CC4=O (stereo unspecified) | 1.71% (inactive) | –
2 | CC1(O)CC(O)C2(O)C=COC(O[C@@H]3O[C@H](CO)[C@@H](O)[C@H](O)[C@H]3O)C12 (stereo partly specified) | -1.17% (inactive) | –
3 | CC1OC(OC2CCC3(C)C(CCC4(C)C3CC=C3C5CC(C)(C)CCC5(C(=O)OC5OC(CO)C(O)C(O)C5O)CCC34C(=O)O)C2(C)C)C(O)C(O)C1O (stereo unspecified) | 1.29% [at 17.3 µM] (inactive) | –
4 | CC(C)C1=CC2C(CC[C@]2(C)O)[C@](C)(O)CC1 (stereo partly specified) | 3.98% (inactive) | –
5 | CC1CC2OC3(OC2C(C)(C)O)C1C1(C)CCC24CC25CCC(O[C@@H]2OC[C@@H](O)[C@H](O)[C@H]2O)C(C)(C)C5CC=C4C1(C)C3O (stereo partly specified) | – | inactive [at 17.3 µM]
6 | CCCOc1ccc(-c2nc(OC)c3ccccc3n2)cc1 | 2.52% (inactive) | –
